Source: PubChem (National Center for Advancing Translational Sciences (NCATS))
This is a sample that favours compounds with a hit; in the whole collection about 8% have one here.
KB-3-1 cytotox – KB-3-1 parental cell cytotoxicity | KB-3-1 viability, CellTiter-Glo ATP luminescence, 72 h | Potency, µM (highest dose often 46.1 µM), hits mostly cytotoxic | AID 1347075 | 400,000 tested, 1.4% active; also: % is scaled to controls: 0 for no effect and ±100 for the full control effect; nearly all actives have a fitted effect of over 60% in size
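KB-3-1 parental drug-naive adenocarcinoma cells in DMEM/10% FBS, incubated 72 h at 37 C with pin-transferred compounds across a concentration series. Viability by CellTiter-Glo luminescence; concentration-response curves fitted after normalization.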
KB-V1 cytotox – KB-V1 MDR subline cytotoxicity; 400,000 tested, 3.4% active; KB-V1 MDR cells viability, CellTiter-Glo, 72 h; Potency, µM (top dose mostly 46.1 µM), usual class: cytotoxic; also: % is scaled to controls: 0 for no effect and ±100 for the full control effect; nearly all actives have a fitted effect of over 60% in size
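KB-V1 cells (P-gp-expressing MDR subline of KB-3-1) in phenol-red-free DMEM with 10% FBS were exposed to library compounds over a concentration series for 72 h at 37 degrees C. Viability read by CellTiter-Glo luminescence; concentration-effect curves fitted after normalization.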
HT1080 IDH1KD tx – toxicity to HT-1080 IDH1 knockdown cells (counter line). Potency, µM (titrated, usually from 46.1 µM), without a hit: top-dose activity, negative = toxicity, usual class: cytotoxic. 360,000 tested, 2% active. HT-1080 IDH1 knockdown viability, ATP luminescence, 48 h. AID 686971;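 also: 0% = DMSO wells and -100% = cell-free medium wells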
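Assay cells: HT-1080 with IDH1 knockdown, 750 per well, RPMI/5% FBS. Exposure: 48 h at 37 °C following 2 h pre-incubation. Read: CellTiter-Glo luminescence; fitted concentration-response, curve class assigned.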
MCF10A rerep – induces DNA re-replication in MCF 10a normal breast cells; MCF 10A DNA re-replication, Hoechst nuclear intensity, 48 h; Potency, µM (top dose mostly 46.1 µM), for the others: at the highest dose activity, positive = re-replication, usual class: activators; 350,000 tested, 2.9% active; also: % of control where 0% means no effect; nearly all actives have a fitted effect of over 50% in size
SW480 rereplic – inducers of DNA re-replication in SW480 colon cancer cells | 340,000 tested, 1.8% active | AID 624297 | SW480 DNA re-replication, Hoechst DNA content imaging, 48 h | Potency, µM (series often up to 46.1 µM), for the others: at the highest dose re-replication activation, most hits filed as activators; also: % of control where 0% means no effect; nearly all actives have a fitted effect of over 55% in size
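Cells (250 per well) received 23 nL compound or DMSO by pin tool and were kept 48 hr at 37 C, 5% CO2. Nuclei were then stained with Hoechst for 40 min and scanned for DNA content.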
HT1080-NT tox – kills 2HG-producing HT-1080-NT fibrosarcoma cells. AID 686970. Potency, µM (highest dose often 46.1 µM), for inactives: at the highest dose activity, negative = less viability, actives largely listed as cytotoxic. HT-1080-NT fibrosarcoma viability, CellTiter-Glo ATP luminescence, 48 h. 360,000 tested, 1.6% active;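 also: NT is the 2HG producing partner of a matched IDH1 knockdown line; 0% = DMSO-treated cells and -100% = media-only wells without cells; nearly all actives have a fitted effect of over 55% in size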
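750 cells/well, RPMI + 5% FBS; 2 h settle, compound pin-transfer, 48 h at 37 degrees C. CellTiter-Glo 10 min RT, luminescence. Normalized to DMSO and media-only wells.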
The depositor's hits bear a star. Calls follow the shape of the dose curve; as a rule, active = well fitted curve in the direction sought with a large enough effect; inconclusive = small, poorly fitted or top-dose-only effect, or another doubt; inactive = no such curve, though single readings can be large; an effect the other way counts as inactive or inconclusive. Potency is read from the fitted curve at half-maximal effect.

For O=c1c2ccccc2oc2cc(NCCCn3ccnc3)ccc12 the results were KB-3-1 cytotox inactive, KB-V1 cytotox inactive, HT1080 IDH1KD tx 1%, MCF10A rerep 21µM*, SW480 rereplic inconclusive and HT1080-NT tox 0%.
Screening CN(C)S(=O)(=O)c1ccc(NC(=O)c2cc3ccccc3o2)cc1 returned KB-3-1 cytotox inactive, KB-V1 cytotox 21µM*, HT1080 IDH1KD tx 1%, MCF10A rerep inconclusive, SW480 rereplic -4% and HT1080-NT tox -16%.
Screening N/C(=N\OC(=O)COc1ccc(Cl)cc1Br)c1ccncc1 returned KB-3-1 cytotox inactive, KB-V1 cytotox inactive, HT1080 IDH1KD tx 5%, MCF10A rerep 2%, SW480 rereplic -14% and HT1080-NT tox 16%.
`O=C(Nc1nnc(SCc2ccc(F)cc2)s1)c1ccccn1` gave KB-3-1 cytotox inconclusive, KB-V1 cytotox inconclusive, HT1080 IDH1KD tx inconclusive, MCF10A rerep inconclusive, SW480 rereplic 13µM* and HT1080-NT tox inconclusive.
Screening COc1ccc(Nc2nc(C)nc3c2nnn3Cc2ccccc2Cl)c(OC)c1 returned KB-3-1 cytotox inactive, KB-V1 cytotox inactive, HT1080 IDH1KD tx 5%, MCF10A rerep 3.3µM*, SW480 rereplic 0% and HT1080-NT tox 0%.
`CCOCC(=O)N1CCN(c2ccc([N+](=O)[O-])cc2)CC1` gave KB-3-1 cytotox inactive, KB-V1 cytotox 18µM*, HT1080 IDH1KD tx -4%, MCF10A rerep 3%, SW480 rereplic -1% and HT1080-NT tox -1%.
CCc1nc(NC(C)(C)C)c2cnn(-c3ccccc3)c2n1 was read as KB-3-1 cytotox inactive, KB-V1 cytotox inactive, HT1080 IDH1KD tx inconclusive, MCF10A rerep 23µM*, SW480 rereplic inconclusive and HT1080-NT tox inconclusive.
`COCCCn1cc(C(=O)c2cc(OC)ccc2OCC(=O)N2CCCCC2C)cc(C#N)c1=O` (stereo unspecified) gave KB-3-1 cytotox inactive, KB-V1 cytotox inactive, HT1080 IDH1KD tx 13%, MCF10A rerep -4%, SW480 rereplic -5% and HT1080-NT tox 18%.
Screening CC1CN(c2nn3c(=O)c4ccccc4nc3c3ccccc23)CC(C)O1 (stereo unspecified) returned KB-3-1 cytotox inconclusive, KB-V1 cytotox 21µM*, HT1080 IDH1KD tx 0%, MCF10A rerep -9%, SW480 rereplic -15% and HT1080-NT tox -4%.
`O=C(CCc1nc(-c2ccc(Cl)cc2)no1)NC1CCCCC1` gave KB-3-1 cytotox inactive, KB-V1 cytotox inconclusive, HT1080 IDH1KD tx 19%, MCF10A rerep inconclusive, SW480 rereplic -16% and HT1080-NT tox 3%.
For COc1ccc(-c2csc3nc(C)nc(N4CCC(C)CC4)c23)cc1OC the results were KB-3-1 cytotox inconclusive, KB-V1 cytotox inconclusive, HT1080 IDH1KD tx inconclusive, MCF10A rerep inconclusive, SW480 rereplic 19% and HT1080-NT tox 18µM*.
C=CCNC(=O)C(=O)NCC1CCCN1S(=O)(=O)c1cccs1 (stereo unspecified) was read as KB-3-1 cytotox inactive, KB-V1 cytotox inactive, HT1080 IDH1KD tx 23%, MCF10A rerep -3%, SW480 rereplic -5% and HT1080-NT tox 4%.
For CCCC(=O)Nc1nn(CC(C)C)c2nc3cc(C)ccc3cc12 the results were KB-3-1 cytotox inactive, KB-V1 cytotox inactive, HT1080 IDH1KD tx -9%, MCF10A rerep inconclusive, SW480 rereplic 21% and HT1080-NT tox -1%.
`COc1ccc(Cl)cc1NC(=S)N(CCCN1CCOCC1)Cc1cn(C)c2ccccc12` gave KB-3-1 cytotox inconclusive, KB-V1 cytotox inactive, HT1080 IDH1KD tx -22%, MCF10A rerep inconclusive, SW480 rereplic 23µM* and HT1080-NT tox inconclusive.
`CCOC(=O)c1ccc(CN(Cc2ccc(C)cc2)S(=O)(=O)c2cccc([N+](=O)[O-])c2)cc1` gave KB-3-1 cytotox inactive, KB-V1 cytotox inactive, HT1080 IDH1KD tx 10%, MCF10A rerep -21%, SW480 rereplic -3% and HT1080-NT tox 6%.
Screening O=C(NCc1cc(C(F)(F)F)ccc1F)C1CCC(=O)N(C2CC2)C1 (stereo unspecified) returned HT1080 IDH1KD tx 5%, MCF10A rerep -4%, SW480 rereplic -2% and HT1080-NT tox 4%.
`O=C(/C=C/c1ccc(Br)cc1)N1CCN(c2cccc(C(F)(F)F)c2)CC1` gave KB-3-1 cytotox inconclusive, KB-V1 cytotox inconclusive, HT1080 IDH1KD tx -9%, MCF10A rerep 13µM*, SW480 rereplic 9% and HT1080-NT tox inconclusive.
Screening O=C(Nc1ccc(Cl)cc1Cl)c1cccc(N2C(=O)C=CC2=O)c1 returned KB-3-1 cytotox inactive, KB-V1 cytotox inactive, HT1080 IDH1KD tx inconclusive, MCF10A rerep 13µM*, SW480 rereplic 8.2µM* and HT1080-NT tox inconclusive.
Screening Cc1ccccc1CSc1nc2c(c(=O)[nH]1)CCC2 returned KB-3-1 cytotox inactive, KB-V1 cytotox inactive, HT1080 IDH1KD tx 4%, MCF10A rerep -2%, SW480 rereplic -3% and HT1080-NT tox -1%.
For COc1ccc(NC(=O)CN2C(=O)C(C)Oc3ccccc32)c(OC)c1 (stereo unspecified) the results were KB-3-1 cytotox inactive, KB-V1 cytotox 16µM*, HT1080 IDH1KD tx -25%, MCF10A rerep 1%, SW480 rereplic -15% and HT1080-NT tox 8%.
`CN1C(=O)c2ccccc2Sc2ccc(NC(=O)N3CCN(c4cccc(Cl)c4)CC3)cc21` gave KB-3-1 cytotox inactive and KB-V1 cytotox inactive.
`CC[C@@H]1C(c2cccc(Cl)c2)=NN(c2ccc(Br)cc2)[C@H]1C(=O)N1CCOC1=O` gave KB-3-1 cytotox inactive, KB-V1 cytotox inactive, HT1080 IDH1KD tx inconclusive, MCF10A rerep 1.3µM*, SW480 rereplic 10µM* and HT1080-NT tox inconclusive.
For O=[N+]([O-])c1cccc(-c2nnc(-c3ccccc3)o2)c1 the results were KB-3-1 cytotox inactive, KB-V1 cytotox inactive, HT1080 IDH1KD tx 27%, MCF10A rerep inconclusive, SW480 rereplic -4% and HT1080-NT tox 20%.
COc1cccc2c1Oc1ncccc1N(c1ccc(C(=O)NCc3ccccc3Cl)s1)C2 was read as KB-3-1 cytotox inactive and KB-V1 cytotox inactive.
Nc1ccc2oc(-c3ccccc3Cl)cc(=O)c2c1O was read as KB-3-1 cytotox 7.3µM*, KB-V1 cytotox inconclusive, HT1080 IDH1KD tx 5%, MCF10A rerep -11%, SW480 rereplic -5% and HT1080-NT tox 5%.
